Laboratory results published in PubChem BioAssay (Tox21).
Records with an inconclusive call do not appear. Activity calls are given as the source filed them. Unless noted, the call rests on the fitted dose curve; in most records, active means well fitted curve in the direction sought with a large enough effect in the repeat runs; inconclusive means weak or mixed curves; inactive means no such curve, though single readings can be large; an effect the other way counts as inactive or inconclusive.

Key:
[1] = qHTS assay for small molecule agonists of the p53 signaling pathway (AID 651631; calls by dose curve; further: nearly all actives have a fitted effect of over 15% in size)
In short: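 Beta-lactamase reporter activity under p53 response elements was quantified in HCT-116 cells by FRET fluorescence, following 16 h incubation with test compounds at 37 °C and 2 h substrate development at room temperature.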

[2] = qHTS assay for small molecules that induce genotoxicity in human embryonic kidney cells expressing luciferase-tagged ATAD5 (AID 651632); further: nearly all actives have a fitted effect of over 15% in size
In short: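 Luminescent reporter readout, HEK293T ATAD5-luc line: 16 hr drug exposure (37C, 5% CO2) followed by Amplite, 30 min RT.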

[3] = qHTS assay for small molecule agonists of the p53 signaling pathway - cell viability (AID 651633; calls by dose curve;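 further: p53RE-bla HCT reporter cells with a stable beta-lactamase p53 reporter; series mostly up to about 83 µM; nearly all actives have a fitted effect of over 30% in size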)
In short: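 p53RE-bla cells, seeded at 4,000 per well and rested 5 h at 37 C/5% CO2, received compounds in DMSO for 16 h at 37 C. CellTiter-Glo was then added, and luminescence was read after 30 min at room temperature to gauge cytotoxicity.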

[4] = qHTS assay for small molecules that induce genotoxicity in human embryonic kidney cells expressing luciferase-tagged ATAD5 - cell viability (AID 651634; calls by dose curve; further: nearly all actives have a fitted effect of over 25% in size)
In short: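 Viability read: CellTiter-Fluor fluorescence, 30 min at 37C. Cells: HEK293T, luciferase-tagged ATAD5. Exposure: 15.5 hr, 37C, 5% CO2, compound or DMSO vehicle.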

[5] = qHTS assay for small molecule disruptors of the mitochondrial membrane potential - cell viability (AID 720634; calls by dose curve;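 further: human HepG2 liver cancer cells; series mostly up to about 83 µM; nearly all actives have a fitted effect of over 20% in size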)
In short: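 HepG2, 1 hr compound, 37 C. ATP luminescence via CellTiter-Glo, 30 min RT, same well as m-MPI.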

[6] = qHTS assay to test for compound auto fluorescence at 590 nm (red) in HepG2 cells (AID 720674)
In short: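 Rose Bengal sodium served as the red fluorophore standard. HepG2 monolayers (overnight attachment, MEM with 10% FBS) were exposed to test compounds for 1 hr at 37 C and read at Ex 540/Em 590 nm.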

[7] = qHTS assay to test for compound auto fluorescence at 460 nm (blue) in HEK293 cells (AID 720678)
In short: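 HEK293, 2,000 cells/well, 10% dialyzed FBS; attach 4-5 hr 37C; pin compound or DMSO; o/n 37C/5% CO2; fluorescence 405/460 nm; triamterene-equivalent units.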

[8] = qHTS assay to test for compound auto fluorescence at 590 nm (red) in HEK293 cells (AID 720679)
In short: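 Intensity at 540nm excitation and 590nm emission is reported as Rose Bengal sodium-equivalent autofluorescence. Measurements followed overnight exposure (37C, 5% CO2) of HEK293 cells, 2,000 per well, to 23 nL compound.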

[9] = qHTS assay to test for compound auto fluorescence at 460 nm (blue) in HEK293 cell free culture (AID 720681)
In short: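 Test compounds were pinned into cell-free culture medium (DMEM with 10% FBS) and fluorescence was read directly at Ex/Em 405/460 nm. Signals were expressed as fluorescence equivalents of triamterene, with DMSO vehicle as control.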

[10] = qHTS assay to test for compound auto fluorescence at 535 nm (green) in HEK293 cell free culture (AID 720682)
In short: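 Each library compound, or DMSO control, is added by pintool to medium alone, comprising DMEM and 10% FBS. Emission at 535 nm following 485 nm excitation is quantified against fluorescein.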

[11] = qHTS assay to test for compound auto fluorescence at 590 nm (red) in HEK293 cell free culture (AID 720683)
In short: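 Tox21 10K library compounds were pinned into cell-free DMEM with 10% FBS and fluorescence was read at excitation 540 nm. Activity is expressed as Rose Bengal sodium equivalency.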

[12] = qHTS assay to test for compound auto fluorescence at 590 nm (red) in HepG2 cell free culture (AID 720684)
In short: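 Red fluorescence (540 nm excitation, 590 nm emission) was measured after compound transfer into cell-free MEM supplemented with 10% FBS. Values are equivalencies against Rose Bengal sodium.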

[13] = qHTS assay to test for compound auto fluorescence at 460 nm (blue) in HepG2 cell free culture (AID 720685)
In short: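 Compound (23 nL) or DMSO pinned into cell-free MEM with 10% FBS; blue fluorescence read at 405/460 nm excitation/emission, expressed as auto-fluorescence equivalency to triamterene.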

[14] = qHTS assay to test for compound auto fluorescence at 460 nm (blue) in HepG2 cells (AID 720687)
In short: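 Cells (2,000/well in MEM with 10% FBS) attached overnight at 37 C, then were exposed to compound or DMSO for 1 hr at 37 C, 5% CO2. Fluorescence read at Ex/Em 405/460 nm, expressed as triamterene-equivalent signal.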

[15] = molecular target: Glucocorticoid receptor (Homo sapiens) (UniProt P04150); test: qHTS assay to identify small molecule agonists of the glucocorticoid receptor (GR) signaling pathway (AID 720691; active means well fitted activation curve with a large enough effect in the signal ratio in the repeat runs, not every such curve was filed as active; the % refers to the signal ratio)
Chain of Glucocorticoid receptor (Homo sapiens) (P04150 whole entry, looked up): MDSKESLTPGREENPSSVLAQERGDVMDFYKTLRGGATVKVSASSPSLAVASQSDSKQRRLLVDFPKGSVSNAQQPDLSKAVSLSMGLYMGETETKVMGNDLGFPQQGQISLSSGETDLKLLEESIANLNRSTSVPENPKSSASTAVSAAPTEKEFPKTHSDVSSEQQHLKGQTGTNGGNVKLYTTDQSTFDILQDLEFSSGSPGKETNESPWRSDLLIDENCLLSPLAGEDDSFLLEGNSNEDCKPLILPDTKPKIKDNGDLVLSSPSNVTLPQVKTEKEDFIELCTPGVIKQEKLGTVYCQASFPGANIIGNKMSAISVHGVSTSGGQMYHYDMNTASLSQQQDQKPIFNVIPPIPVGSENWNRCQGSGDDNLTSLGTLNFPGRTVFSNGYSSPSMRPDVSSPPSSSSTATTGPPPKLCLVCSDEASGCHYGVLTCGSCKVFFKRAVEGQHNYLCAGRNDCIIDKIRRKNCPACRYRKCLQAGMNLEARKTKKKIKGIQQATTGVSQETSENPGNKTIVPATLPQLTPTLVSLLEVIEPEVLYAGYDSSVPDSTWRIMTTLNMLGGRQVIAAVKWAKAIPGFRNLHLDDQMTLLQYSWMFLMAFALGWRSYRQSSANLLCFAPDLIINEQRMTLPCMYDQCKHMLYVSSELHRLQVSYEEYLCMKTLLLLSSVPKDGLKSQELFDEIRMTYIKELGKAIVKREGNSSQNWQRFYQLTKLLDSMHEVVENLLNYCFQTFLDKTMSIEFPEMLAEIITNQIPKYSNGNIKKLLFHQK
In short: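 qHTS in GR-bla HeLa cells: 4 h settling at 37 C/5% CO2, 18 h compound incubation at 37 C, 2 h LiveBLAzer B/G FRET substrate at room temperature, fluorescence intensity measured.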

[16] = molecular target: Glucocorticoid receptor (Homo sapiens) (UniProt P04150); test: qHTS assay to identify small molecule antagonists of the glucocorticoid receptor (GR) signaling pathway (AID 720692; active means well fitted inhibition curve with a large enough effect in the signal ratio in the repeat runs, not every such curve was filed as active; the % refers to the signal ratio)
In short: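 Inhibition of glucocorticoid signalling is measured in HeLa cells with a GRE-controlled beta-lactamase reporter; cells are co-treated with compound and 5 nM dexamethasone (final) for 18 h before FRET substrate readout.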

[17] = qHTS assay to test for compound auto fluorescence at 535 nm (green) in HEK293 cells (AID 720680)
[18] = qHTS assay to test for compound auto fluorescence at 535 nm (green) in HepG2 cell free culture (AID 720686)
[19] = qHTS assay to test for compound auto fluorescence at 535 nm (green) in HepG2 cells (AID 720675)
[20] = qHTS assay for small molecule disruptors of the mitochondrial membrane potential (AID 720635)
In short: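 HepG2 cells (2,000/well) attached overnight at 37C, then took compound for 1 hr at 37C, 5% CO2. Mito-MPS dye was added for 30 min; fluorescence was read at 490/535 nm (monomers) and 540/590 nm (aggregates).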
On the % scale 0 is the no-effect control and ±100 the full control effect.

O=C(c1ccc(O)cc1)c1ccc(O)cc1
inactive: Potency [1] | Potency [2] | Potency [3] | Potency [4] | Potency [5] | outcome [6] | Potency [7] | outcome [8] | Potency [9] | outcome [10] | outcome [11] | outcome [12] | Potency [13] | Potency [14] | Potency [15] | Potency [16]

O=C(C(=O)c1ccc(Br)cc1)c1ccc(Br)cc1
inactive: Potency [1] | Potency [2] | Potency [3] | Potency [4] | Potency [5] | fluorescence, relative to Rose Bengal [6] -0.609% [at 18.6 µM] | fluorescence, % of triamterene [7] 0.126% [at 18.6 µM] | fluorescence, % of fluorescent control [8] 0.203% [at 18.6 µM] | fluorescence, % of fluorescein [17] -0.0337% [at 18.6 µM] | fluorescence, % of fluorescent control [9] -0.0047% [at 18.6 µM] | activity change [10] 0.0143% [at 18.6 µM] | fluorescence, % of fluorescent control [11] -0.0329% [at 18.6 µM] | fluorescence, % of Rose Bengal [12] -0.0316% [at 18.6 µM] | fluorescence, % of fluorescent control [13] -0.0311% [at 18.6 µM] | fluorescence, % of fluorescein control [18] -0.0449% [at 18.6 µM] | fluorescence, % of fluorescent control [14] 0.0185% [at 18.6 µM] | Potency [15] | Potency [16]

CC1=CC(=O)/C(=C(/C)O)C(=O)O1
inactive: Potency [1] | Potency [2] | Potency [3] | Potency [4] | Potency [5] | outcome [6] | outcome [19] | Potency [7] | outcome [17] | Potency [9] | outcome [10] | outcome [11] | outcome [12] | Potency [13] | outcome [18] | Potency [14] | Potency [15] | Potency [16]

CCN(CCO)CCCC(C)Nc1ccnc2cc(Cl)ccc12 (centres undefined)
inactive: Potency [1] | Potency [2] | Potency [3] | Potency [4] | Potency [20] | outcome [6] | outcome [19] | Potency [7] | outcome [8] | outcome [17] | Potency [9] | outcome [10] | outcome [11] | outcome [12] | Potency [14] | Potency [16]

CCCc1ccccc1
inactive: Potency [1] | Potency [2] | Potency [3] | Potency [4] | Potency [5] | outcome [6] | outcome [19] | Potency [7] | outcome [8] | Potency [9] | outcome [10] | outcome [11] | outcome [12] | Potency [13] | outcome [18] | Potency [15] | Potency [16]

N#Cc1c(F)cccc1F
inactive: Potency [1] | Potency [2] | Potency [3] | Potency [4] | Potency [5] | outcome [6] | outcome [8] | outcome [17] | Potency [9] | outcome [10] | outcome [12] | Potency [13] | outcome [18] | Potency [14] | Potency [15] | Potency [16]

CCCCCCCCCO
inactive: Potency [1] | Potency [2] | Potency [3] | Potency [4] | Potency [5] | outcome [6] | outcome [19] | Potency [7] | outcome [8] | outcome [17] | Potency [9] | outcome [11] | outcome [12] | Potency [13] | outcome [18] | Potency [14] | Potency [15] | Potency [16]
